From PubChem BioAssay AID1566 (Sanford-Burnham Center for Chemical Genomics, 2009)
About 1,800 (0.62%) of roughly 290,000 compounds were called active. Shown is part of a subset that was picked to be rich in actives. A number with no mark means an inactive call. No stated cut-off is given here; in the data, active means inhibition above about 50%; inactive means the rest.

Assay: inhibition of NOD2-driven NF-kB reporter – cell-based, luminescence, uHTS, HEK293 (AID 1566)
Details: HEK293 NOD2/NF-kB luciferase reporter, at 4 µM, hits give high values

Structure (SMILES)	inhibition
CCc1c(C)nc2c(Br)cccc2c1SCCC#N	10.1%
O=C(CCSCc1cccc(Cl)c1)NCCC1=CCCCC1	12.1%
COc1ccc(-n2ncc3c(NC(C)C)ncnc32)cc1	13.8%
CC1(C)CC(=O)C=C(C(=O)N2CCCC(C(=O)c3cccc(C(F)(F)F)c3)C2)O1 (centres undefined)	15.7%
COC(=O)N/N=C/c1ccc([N+](=O)[O-])o1	-0.6%
O=[N+]([O-])c1cc(Cc2ccccc2)cc(C=Nc2ccc(N3CCOCC3)cc2)c1O	11.1%
O=C(CN(Cc1cccs1)C(=O)CNS(=O)(=O)c1ccccc1)NC1CCCC1	9.3%
COc1ccc(/C(N)=N/OC(=O)c2cccc([N+](=O)[O-])c2C)cc1OC	-8.3%
O=C(O)CC(NC(=O)c1cccc([N+](=O)[O-])c1)c1ccc2c(c1)OCO2 (centres undefined)	14.8%
Cc1cc(C(=O)CN2C(=O)C3CC=CCC3C2=O)c(C)n1-c1ccccc1 (centres undefined)	-109%
Cc1ccccc1-n1c(SC2CCOC2=O)nnc1-c1ccncc1 (centres undefined)	51.5% (active)
CC(=O)c1ccc(O)c(CC=C(C)C)c1	34.2%
O=C(O)CSc1cc(NS(=O)(=O)c2ccc(Br)cc2)c2ccccc2c1O	57.2% (active)
CN(C)/N=C/C=C1\CCC/C(=C\c2ccc(F)c(F)c2)C1=O	63% (active)
Cn1c(=O)cc(NCCc2ccccc2)[nH]c1=O	-8.7%
O=C(Nc1nc2ccc(F)cc2s1)c1ccccn1	82.1% (active)
CC(=O)N1CCN(c2ccc(NC(=S)NC(=O)COc3ccc(C(C)(C)C)cc3)cc2)CC1	68.1% (active)
O=S(=O)(c1ccc(F)cc1)N1CCN(Cc2ccccn2)CC1	8.3%
CSc1ccc(C2N=C(c3ccccc3)NO2)cc1 (centres undefined)	-83.4%
O=C(O)c1ccc(Nc2nc3ccccc3nc2NS(=O)(=O)c2cccs2)cc1	7.1%
CNc1nc2cc([N+](=O)[O-])c([N+](=O)[O-])cc2nc1NC	18.9%
CC(C)=C(NC(=O)c1ccccc1)C(=O)NCc1ccccc1	-7%
CCN(CC)C(=O)c1ccc2c(=O)n(Cc3ccc4c(c3)OCO4)c(=S)[nH]c2c1	10.2%
O=C(CNC(=O)C1COc2ccccc2O1)N/N=C\c1ccccc1Cl (centres undefined)	19.9%
CCOC(=O)c1nc2sc3c(c2c(=O)[nH]1)CCC(C)C3 (centres undefined)	45.5%

Structure (SMILES)	inhibition
COc1cc2ccccc2cc1C(=O)Nc1ccc(NC(=O)c2cccs2)cc1	60.7% (active)
CCN1CCN(C2=C(NS(=O)(=O)c3ccc(C)cc3)C(=O)c3ccccc3C2=O)CC1	38%
COc1ccc(NC(=O)c2sc3nc(N4CCOCC4)c4c(c3c2N)CCCC4)c(OC)c1	30.8%
Nc1ccc(-c2nc3ccc(N)cc3[nH]2)cc1	-7%
COc1ccc(/C=C2\CC/C(=C\c3ccc(OC)cc3OC)C2=O)c(OC)c1	-4.6%
O=S(=O)(Nc1cc(Sc2ncn[nH]2)c(O)c2ccccc12)c1ccccc1	19%
Cc1cccc(Nc2ncnc(N)c2[N+](=O)[O-])n1	32%
Cc1c(CC(=O)N[C@@H](C)C(=O)O)c(=O)oc2cc3occ(-c4ccccc4)c3cc12	14%
Cc1sc2ncnc(NC3CCN(Cc4ccccc4)CC3)c2c1C	36.9%
CC(NC(=O)C1CCCO1)c1ccccc1 (centres undefined)	3.6%
COc1ccccc1C(=O)NCCC(=O)NCCOc1ccccc1	16.2%
COc1ccc(N(CC(=O)NCCC2=CCCCC2)S(=O)(=O)c2ccccc2)c(OC)c1	1.9%
CCCCn1c(N)c(N(CCOC)C(=O)c2ccc(Cl)c(S(=O)(=O)N3CCCC3)c2)c(=O)[nH]c1=O	-2.8%
O=C(NCc1ccccc1Cl)C1CCCN(c2ncnc3c2nc2n3CCCCC2)C1 (centres undefined)	18.9%
CN1C(=O)C2(C(C#N)=C(N)N(c3ccc(Cl)cc3)C3=C2C(=O)CC(C)(C)C3)c2ccccc21 (centres undefined)	5.6%
CCCNC(=O)c1cc(S(=O)(=O)N2CCc3ccccc32)cn1C	52.1% (active)
O=c1[nH]c(C2CCCN(S(=O)(=O)c3ccccc3)C2)nc2c1nnn2Cc1ccc2c(c1)OCCO2 (centres undefined)	21.7%
Cc1nn(-c2ccccc2Cl)c(Cl)c1/C=N/Nc1nc2ccccc2s1	78.1% (active)
CCOc1ccc(NC(=O)CC2C(=O)N(c3ccccc3)C(=O)N2CCc2cccs2)cc1 (centres undefined)	23.4%
C=CCn1c(-c2cccn(Cc3cccc(Cl)c3)c2=O)n[nH]c1=S	12.9%
COCCCn1c(SCC(=O)Nc2ccc(NC(C)=O)cc2)nc2sc3c(c2c1=O)CCC3	11.9%
CN(C)/N=C/C=C1\CC/C(=C\c2ccc(Br)cc2)C1=O	-21.2%
N#Cc1ccccc1COc1ccc(/C=C/C(=O)O)cc1	64.4% (active)
COc1nc(OC)nc(Oc2ccc(Cl)cc2[N+](=O)[O-])n1	10.1%
CC1=C(C)C(=O)C(N2CCOCC2)=CC1=O	12.8%

Structure (SMILES)	inhibition
COc1ccccc1N1C(=O)c2ccc(C(=O)Nc3ccccc3O)cc2C1=O	-3.6%
Cc1ccc(C2CC(c3cccs3)=NN2C(=O)CCl)cc1 (centres undefined)	37.3%
COc1ccc2cnn(CCOc3ccccc3)c(=O)c2c1OC	-68.5%
Cc1nc(C)c(C(=O)N/N=C/c2cc(Br)ccc2O)s1	50.9% (active)
Cc1c(NC(=O)NCc2ccccc2)c(=O)n(-c2ccccc2)n1C	-6.6%
CC(Oc1ccccc1)C(=O)NC1=NCCS1 (centres undefined)	-34.9%
COc1ccc(S(=O)(=O)N/N=C\c2ccc([N+](=O)[O-])o2)c(OC)c1	52.1% (active)
Cc1ccc(C)c(NC(=O)CCN2C(=O)c3ccccc3C2=O)c1	-5.3%
CCN(CC)S(=O)(=O)c1cc(NC(=O)[C@@H](NC(N)=O)C(C)C)ccc1C	6.6%
Cc1ccc(-c2cn3cc(C)ccc3n2)cc1	71.8% (active)
Cc1c(OCC(=O)NC(Cc2ccc(Cl)cc2)C(=O)O)ccc2c3c(c(=O)oc12)CCCC3 (centres undefined)	7.1%
CC(=O)NNC(=S)NC(=O)c1cccc([N+](=O)[O-])c1	14.7%
COc1cc(/C=C2\CC/C(=C\c3cc(OC)c(OC)c(OC)c3)C2=O)cc(OC)c1OC	-18.8%
c1ccc(CNc2nc(NCc3ccccc3)c3ccccc3n2)cc1	-4.4%
COc1cccc(OCCn2c(C)c(/C=N/n3cnnc3)c3ccccc32)c1	10.9%
Cc1csc(NC(=O)c2c(O)c3c(n(CC(C)C)c2=O)CCCC3)n1	23.7%
CCCC(=O)NC(c1ccc(C)cc1)c1ccc2cccnc2c1O (centres undefined)	13%
O=C(CCCOc1ccc(Cl)cc1Cl)Nc1ccccn1	-183%
Cc1nn(-c2ccc(NC(=O)c3ccncc3)cc2)c(C)c1Cl	50% (active)
CCC(=O)OCn1nnc2ccccc2c1=O	7.6%
COc1ccccc1CCNC(=O)Nc1cccc([N+](=O)[O-])c1	13.6%
CCn1c(C)c2c(C)nnc(C)c2c1C	8.3%
COc1ccc(-n2c3c(cc(C#N)c2=O)C(=O)CCC3)cc1	6.2%
N#CC1=C(SCC(=O)Nc2ccc(C(=O)O)cc2)NC(=O)CC1c1ccco1 (centres undefined)	-4.5%
C/C(=C\C#N)n1nc(C)cc1N	16.8%

Structure (SMILES)	inhibition
O=[N+]([O-])c1ccc(Nc2ccccc2)c2nonc12	42%
COc1ccc(/C=C/C(=O)Oc2ccc(C)cc2)cc1	7.2%
O=C(c1ccccc1)c1coc2c1C(=O)c1ccccc1C2=O	28.9%
C=CCn1c(SCc2ccc(Cl)cc2)nc2cc(C(=O)N3CCC(C(N)=O)CC3)ccc2c1=O	1.8%
COc1ccc(NC(=O)C23CC4CC(C2)CC(n2cnc(Br)n2)(C4)C3)cc1OC	-17.8%
Cc1cccc(OCC(=O)Nc2nc3ccc([N+](=O)[O-])cc3s2)c1	35%
COc1ccc(S(=O)(=O)N(C)C(C)CCc2ccco2)cc1 (centres undefined)	-3.3%
O=C(Nc1nnc(C2CC2)s1)c1ccc(Cl)c(S(=O)(=O)N2CCc3ccccc3C2)c1	41.6%
CNC(=O)CN(c1cc([N+](=O)[O-])ccc1OC)S(C)(=O)=O	12.6%
COc1cc(NCc2ccccc2O)c2ncccc2c1	-106%
COc1ccc(CCNc2oc(COc3ccccc3)nc2C#N)cc1	-27.2%
Cc1ccccc1-n1nnnc1SC1CCOC1=O (centres undefined)	5.6%
COc1ccc(S(=O)(=O)N(Cc2cc3cc(C)ccc3[nH]c2=O)CC2CCCO2)cc1 (centres undefined)	16.6%
CCOc1ccc(C(=O)CSCCC(=O)O)cc1	53.4% (active)
Cc1ccc(NC(=O)c2cc(C)n(-c3ccccc3)c2C)cc1	52% (active)
CC(=O)Nc1ccc(SC(C)C(=O)NC2CCCC2)cc1 (centres undefined)	-6.7%
Cc1cc(C2=NNC(=NC3CC3)SC2)c(C)n1-c1c(C)n(C)n(-c2ccccc2)c1=O	-1.3%
CCOc1ccccc1NC(=O)CCc1nnc2ccc(N3CCC4(CC3)OCCO4)nn12	-11.6%
Cc1ccc(/C=C(/NC(=O)c2ccccc2)C(=O)NC(Cc2c[nH]c3ccccc23)C(=O)O)cc1 (centres undefined)	9.4%
O=C(NCc1cccc(C(F)(F)F)c1)C1CC(c2c(Cl)cccc2Cl)=NO1 (centres undefined)	-28.5%
COCc1cc(=O)[nH]c(Nc2nc3ccccc3o2)n1	-130%
Cc1ccc(OCC(=O)NCCCNC(=O)c2ccc(C)nc2)cc1	7.3%
COc1ccc(-c2cnc(N)nc2-c2ccc(OCc3ccccc3)cc2O)cc1	-4.2%
CNC(=S)N1CCN(c2nc(-c3ccc(Cl)cc3)cs2)CC1	11.2%
